In the library only some 1.2% were active in any assay of this set; here they are far more common.
sEH act: soluble epoxide hydrolase (human) activation. P34913. purified human sEH enzymatic activity, activator screen. activation, % at 2 µM. 91,000 tested, 0.04% active. AID 717; in the data active means activation above about 37%
Target sequence (P34913 whole entry, looked up): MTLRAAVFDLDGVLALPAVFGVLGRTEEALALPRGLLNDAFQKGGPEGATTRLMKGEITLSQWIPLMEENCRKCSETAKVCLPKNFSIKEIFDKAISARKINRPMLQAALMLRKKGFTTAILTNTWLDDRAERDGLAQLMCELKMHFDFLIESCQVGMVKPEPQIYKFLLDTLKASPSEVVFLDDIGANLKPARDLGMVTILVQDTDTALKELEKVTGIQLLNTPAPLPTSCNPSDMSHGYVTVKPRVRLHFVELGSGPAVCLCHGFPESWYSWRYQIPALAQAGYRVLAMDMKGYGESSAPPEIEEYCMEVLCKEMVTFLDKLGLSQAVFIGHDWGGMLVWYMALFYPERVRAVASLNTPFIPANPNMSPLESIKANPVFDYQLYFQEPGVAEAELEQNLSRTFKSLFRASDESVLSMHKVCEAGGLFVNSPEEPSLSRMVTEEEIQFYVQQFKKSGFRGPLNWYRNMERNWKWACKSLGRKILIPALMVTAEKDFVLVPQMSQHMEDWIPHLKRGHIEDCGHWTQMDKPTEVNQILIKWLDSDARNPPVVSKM
NFkB transloc inh: blocks IL-1B driven NFkB nuclear translocation in HUVEC cells; HUVEC IL-1B NFkB p65 nuclear translocation imaging; inhibition, % at 2 µM; 94,000 tested, 0.43% active; AID 796;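 active means inhibition above about 30% together with a positive call from visual inspection of the well image, limit read from the data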;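 further: nuclear over cytoplasmic p65 intensity ratio measured by imaging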
NFkB transloc pot: enhances IL-1B driven NFkB nuclear translocation | HUVEC IL-1B NFkB p65 nuclear translocation imaging | AID 819 | activation, % at 2 µM | 94,000 tested, 0.3% active;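 active means activation above 40%, about the mean plus 3 SD, also judged a hit on visual image review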;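 further: percent activation is computed from the nuclear over cytoplasmic p65 intensity ratio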
sEH inh: soluble epoxide hydrolase (human) inhibition; 91,000 tested, 0.34% active; inhibition, % at 2 µM; P34913; recombinant human sEH enzymatic activity assay; in the data active means inhibition above about 80%
IL1B cytotox: toxic to HUVEC cells under IL-1B stimulation; HUVEC cell count loss, Hoechst imaging, IL-1B stimulated; 94,000 tested, 0.41% active; cell count reduction, % at 2 µM; AID 845;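 active means cell count reduction more than 3 SD above the screen-wide mean, cut at about 70% in these data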
A number is an active result.

CC(C)COC(=O)c1ccc2c(c1O)C(=O)c1ccccc1C2=O was read as sEH act inactive, NFkB transloc inh inactive, NFkB transloc pot inactive, sEH inh inactive and IL1B cytotox inactive.
`COc1ccc(C(=O)OCC2CC(c3ccccc3)N(C)O2)cc1` (stereo not drawn) gave sEH act inactive, NFkB transloc inh 47, NFkB transloc pot inactive, sEH inh inactive and IL1B cytotox inactive.
`CC1CCN(c2nc3ccccc3nc2C(C#N)C(=O)OC2CCCCC2)CC1` (stereo not drawn) gave sEH act inactive, NFkB transloc inh 97, NFkB transloc pot inactive, sEH inh inactive and IL1B cytotox 92.
`c1ccc(-n2nnnc2OCCOc2nnnn2-c2ccccc2)cc1` gave sEH act inactive, NFkB transloc inh inactive, NFkB transloc pot inactive, sEH inh inactive and IL1B cytotox 94.
For Cc1cc(S(=O)(=O)Nc2cc(C)c(O)c(C)c2)c(C)s1 the results were sEH act inactive and sEH inh inactive.
Cc1ccc(CNC(=O)CCNC(=O)c2ccco2)cc1 was read as sEH act inactive, NFkB transloc inh inactive, NFkB transloc pot inactive, sEH inh inactive and IL1B cytotox inactive.
Screening O=C(NCCCO)c1nc2ccccc2s1 returned sEH act inactive, NFkB transloc inh inactive, NFkB transloc pot 42, sEH inh inactive and IL1B cytotox inactive.
Screening NC1=NC(=O)CC(C(=O)NCCc2ccccc2)S1 (stereo not drawn) returned sEH act inactive, NFkB transloc inh 47, NFkB transloc pot inactive, sEH inh inactive and IL1B cytotox inactive.
Screening CCOC(=O)C1CCCN(S(=O)(=O)c2ccc(OC)cc2)C1 (stereo not drawn) returned sEH act inactive, NFkB transloc inh inactive, NFkB transloc pot inactive, sEH inh inactive and IL1B cytotox inactive.
CC(C)CC(=O)NC(=S)Nc1ccc(NC(=O)c2cccs2)cc1 was read as sEH act inactive, NFkB transloc inh inactive, NFkB transloc pot inactive, sEH inh inactive and IL1B cytotox inactive.
`C/C(=N\NC(=O)c1cccc(S(=O)(=O)Nc2ccccc2Cl)c1)c1ccc(-n2ccnc2)cc1` gave sEH act inactive, NFkB transloc inh inactive, NFkB transloc pot inactive, sEH inh 87 and IL1B cytotox inactive.
Screening COCCn1c(C2CCCCC2)nc2sc3ccccc3c(=O)c2c1=O returned sEH act inactive, NFkB transloc inh inactive, NFkB transloc pot inactive, sEH inh inactive and IL1B cytotox inactive.
`Cc1ccc(CNC(=O)c2ccc(Br)o2)cc1` gave sEH act inactive, NFkB transloc inh inactive, NFkB transloc pot inactive, sEH inh inactive and IL1B cytotox inactive.
Screening C=CCn1c(SCc2nc3ccccc3[nH]2)nnc1-c1cccc(OC)c1 returned sEH act inactive, NFkB transloc inh inactive, NFkB transloc pot inactive, sEH inh inactive and IL1B cytotox inactive.
`Cc1ccccc1N1CCN(c2ncnc3c2cnn3Cc2ccc(Cl)cc2)CC1` gave sEH act inactive, NFkB transloc inh inactive, NFkB transloc pot inactive, sEH inh inactive and IL1B cytotox inactive.
`COc1ccc(CNC(=O)C2CCC(CNS(=O)(=O)c3cccc4nsnc34)CC2)cc1` (stereo not drawn) gave sEH act inactive, NFkB transloc inh inactive, NFkB transloc pot inactive, sEH inh 95 and IL1B cytotox inactive.
For O=C(NCc1ccco1)C(c1ccccc1)N(C(=O)Cc1cccs1)c1ccccc1F (stereo not drawn) the results were sEH act inactive, NFkB transloc inh inactive, NFkB transloc pot inactive, sEH inh inactive and IL1B cytotox inactive.
`CC(C)c1ccc(NC(=O)N2CCC(c3nc4ccccc4o3)CC2)cc1` gave sEH act inactive, NFkB transloc inh inactive, NFkB transloc pot inactive, sEH inh 96 and IL1B cytotox inactive.
Screening O=S(=O)(N/N=C/c1cn(Cc2ccccc2)c2ccccc12)c1ccccc1 returned sEH act inactive, NFkB transloc inh inactive, NFkB transloc pot inactive, sEH inh inactive and IL1B cytotox inactive.
CC1CCc2c(sc(NC(=O)C(=O)NCc3ccco3)c2C#N)C1 (stereo not drawn) was read as sEH act inactive, NFkB transloc inh inactive, NFkB transloc pot 42, sEH inh inactive and IL1B cytotox inactive.
`O=C(c1ccccc1)N1CCN(C(=O)c2cc3ccccc3o2)CC1` gave sEH act inactive, NFkB transloc inh inactive, NFkB transloc pot inactive, sEH inh inactive and IL1B cytotox inactive.
For Cc1cc(N2CCCC(C(=O)Nc3ccc4c(c3)CCC4)C2)n2ncnc2n1 (stereo not drawn) the results were sEH act inactive, NFkB transloc inh inactive, NFkB transloc pot inactive, sEH inh 82 and IL1B cytotox inactive.
For CNC(=O)CN(C)S(=O)(=O)c1ccc(F)cc1 the results were sEH act inactive, NFkB transloc inh inactive, NFkB transloc pot 44, sEH inh inactive and IL1B cytotox inactive.

Compound activity as filed in PubChem.
